Assay results as given in PubChem BioAssay (NCI).
The panel holds about 83,000 compounds, 20% with a hit somewhere; the sample as a whole holds those more often.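 In brief: 96-well plates, 48 h treatment, single concentration, percent growth endpoint.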 Unmarked numbers belong to inactive results. The source made the active and inactive calls. The calls were made as follows: active = growth percent below 10; inactive = the rest.

Test system: MCF7 breast
Test: NCI-60 one-dose screen, 48 h (100 = growth as untreated, 0 = no growth, -100 = all killed)
Settings: 10 µM unless noted

Row | SMILES | growth
1 | CCOc1ccc(NC(=O)c2cc(OC)c(OC)c(OC)c2)cc1 | 20.8%
2 | COc1cc(-c2cc(-c3ccc(Nc4ncnc5cc(Cl)ccc45)cc3)nc(N3CCN(C)CC3)n2)cc(OC)c1OC | 53.8%
3 | COc1ccc(C/C(C)=C(\c2ccc(O)cc2)c2ccc(OCCN3CCCC3)cc2)cc1 | 63.3%
4 | COC(=O)C1=C(C)NC(C)=C(C(=O)OCC(C)C)C1c1ccccc1[N+](=O)[O-] (centres undefined) | 72.7%
5 | O=C1CC2C=CCN2C=C1NC(=O)C1CCCCC1 (centres undefined) | 92.3%
6 | COc1ccc2nc3cc(Cl)ccc3c(NCCN)c2c1 | -70.2% (active)
7 | COc1cccc(/C=C2\COc3ccc(O)cc3C2=O)c1 | 4.96% (active)
8 | COC(c1ccc2ccccc2c1)C(C)C(F)F (centres undefined) | 109%
9 | COc1ccc(-c2ccc(-c3ccc(C(=N)N)cn3)s2)cc1 | 44.1%
10 | O=C1Nc2ccc(F)cc2/C1=C\c1nc(-c2ccccc2F)n2ccccc12 | 47.9%
11 | CCN1C(=S)N(CC)C2C1NC(=S)N2/N=C/C=C/c1ccccc1OC (centres undefined) | 17.9%
12 | COc1ccc2c(c1)c(-c1nonc1-c1c[nH]c3ccc(Br)cc13)cn2C | 24.9%
13 | N#Cc1c(-c2ccccc2)c(C#N)c2c(C#N)c(N)nn2c1N | 15.9%
14 | COc1cccc(Nc2ccnc3[nH]c4ccc([N+](=O)[O-])cc4c23)c1 | 19.7%
15 | Clc1nn2c(Cn3cnc4c(NCc5ccccc5)ncnc43)nnc2c2ccccc12 | 62.1%
16 | O=C1CCC(C(=O)NN(c2ccccc2)c2ccccc2)N1 (centres undefined) | 98%
17 | O=C1/C(=C/c2ccccc2)CN(C(=O)c2cccnc2)C/C1=C\c1ccccc1 | 0.394% (active)
18 | COc1ccc(C(C)=O)cc1S(N)(=O)=O | 96.4%
19 | O=C(CBr)CN1C(=O)c2ccccc2C1=O | 97.7%
20 | CS(=O)(=O)Nc1cc(-c2ccc3ncnc(Nc4ccc5c(cnn5Cc5cccnc5)c4)c3c2)cnc1Cl | 15.2%

Row | SMILES | growth
21 | Cc1c(N2CN3C[C@H](C)N4CN(c5c(C)n(C)n(-c6ccccc6)c5=O)CN5C[C@@H](C)N(C2)C3C54)c(=O)n(-c2ccccc2)n1C (some centres undefined) | 94.9%
22 | O=C(Nc1ncc(Cc2ccccc2Cl)s1)c1cccs1 | 46.3%
23 | COc1ccc(Cc2nnc(Nc3nc4ccccc4s3)s2)cc1 | 105%
24 | CCOC(=O)Nc1nc2ccc(SCC(C)C)cc2s1 | 20.6%
25 | COc1cc(-c2nc3occn3c2-c2ccnc(NCCCNS(=O)(=O)c3ccccc3)n2)ccc1F | 20.5%
26 | CN(C)c1ccc(/C=C2/C=C(c3ccccc3)OC2=O)cc1 | 56.6%
27 | COc1ccc(OC)c(-c2cn3nc(-c4c[nH]c5ccc(Br)cc45)sc3n2)c1 | 12.5%
28 | CCNCc1ccc(O)c2ncccc12 | 17.3%
29 | O=C(CCl)Nc1ccc2c(Nc3cc(O)ccc3Cl)ncnc2c1 | -57.9% (active)
30 | CCNC(=O)Oc1ccc(/C(=C(/C)Cc2ccc(OC)cc2)c2ccc(OCCN3CCCCCC3)cc2)cc1 | 22.2%
31 | CC(C)(C)c1cc(C=Nc2cccc(C(F)(F)F)c2)c(O)c(C(C)(C)C)c1 | 97.7%
32 | C(/C=C/c1ccccc1)=Nc1ccc(CCc2ccc(N=C/C=C/c3ccccc3)cc2)cc1 | 69.2%
33 | Cn1cc(C(=O)c2nc(-c3c[nH]c4ccc(Br)cc34)no2)c2cc(Br)ccc21 | 38.8%
34 | Cc1[nH]c(C(=O)Nc2ccc(C(N)=O)cc2NC(C)C)c(Cl)c1Cl | 92%
35 | O=C1OCC2=C1C(c1cccc(C(F)(F)F)c1)c1cc3c(cc1N2CCO)OCO3 (centres undefined) | 20.9%
36 | COc1ccc2cc(-c3cnc4nonc4n3)ccc2c1 | 15.7%
37 | Cn1ncc2ccc(-c3nc(-c4ccccc4)[nH]c3-c3n[nH]c(=O)n3C3CC3)cc21 | 90.2%
38 | Cn1ccnc1C(=O)/C=C/c1ccc(C(=O)Nc2ccc(F)cc2)cc1 | 19%
39 | O=C(CSc1nc2ccc([N+](=O)[O-])cc2[nH]1)Nc1cccc([N+](=O)[O-])c1 | 52.8%
